Our source for the inhibition values is ChEMBL document CHEMBL1961873, “Compounds: GSK PKIS; Assays: Nanosyn kinase panel” (2012).

A word on the inhibition: it is the change of the read-out against control, counted positive when it falls.

The target in experiment [1] is High affinity nerve growth factor receptor (Homo sapiens) (UniProt P04629). To be noted: at 1 µM.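 Note: each value is the mean percent inhibition of TRKA.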
The target of experiment [2] is BDNF/NT-3 growth factors receptor (Homo sapiens) (UniProt Q16620). The conditions noted are these: at 0.1 µM.
The target is the same in experiment [3]. To be noted: at 1 µM.
The target in experiment [4] is NT-3 growth factor receptor (Homo sapiens) (UniProt Q16288). The conditions noted are these: at 0.1 µM.
The target is the same in experiment [5]. To be noted: at 1 µM.
For experiment [6], the target named is T1, Tyrosine-protein kinase TXK (Homo sapiens) (UniProt P42681).
T1 sequence (whole entry): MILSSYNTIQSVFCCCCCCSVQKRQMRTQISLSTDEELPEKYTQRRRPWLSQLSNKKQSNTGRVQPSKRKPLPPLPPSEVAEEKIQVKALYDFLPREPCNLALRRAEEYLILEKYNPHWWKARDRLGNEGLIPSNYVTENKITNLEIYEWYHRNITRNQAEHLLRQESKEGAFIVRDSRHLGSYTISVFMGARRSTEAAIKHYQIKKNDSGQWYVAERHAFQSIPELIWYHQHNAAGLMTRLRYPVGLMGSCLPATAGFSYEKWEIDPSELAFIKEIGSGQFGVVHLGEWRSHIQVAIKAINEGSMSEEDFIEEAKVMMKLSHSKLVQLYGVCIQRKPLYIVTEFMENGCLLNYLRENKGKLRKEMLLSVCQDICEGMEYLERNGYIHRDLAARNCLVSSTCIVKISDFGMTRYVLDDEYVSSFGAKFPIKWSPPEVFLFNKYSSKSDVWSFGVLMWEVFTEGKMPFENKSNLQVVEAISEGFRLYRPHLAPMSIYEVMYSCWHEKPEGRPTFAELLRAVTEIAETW
To be noted: at 0.1 µM.

The target of experiment [7] is T1, Tyrosine-protein kinase TXK (Homo sapiens). The conditions noted are these: at 1 µM.
In experiment [8] the target is Non-receptor tyrosine-protein kinase TYK2 (Homo sapiens) (UniProt P29597). To be noted: at 0.1 µM.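 Note: each value is a mean of the inhibition readings.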
Chain of Non-receptor tyrosine-protein kinase TYK2 (Homo sapiens) (P29597 whole entry): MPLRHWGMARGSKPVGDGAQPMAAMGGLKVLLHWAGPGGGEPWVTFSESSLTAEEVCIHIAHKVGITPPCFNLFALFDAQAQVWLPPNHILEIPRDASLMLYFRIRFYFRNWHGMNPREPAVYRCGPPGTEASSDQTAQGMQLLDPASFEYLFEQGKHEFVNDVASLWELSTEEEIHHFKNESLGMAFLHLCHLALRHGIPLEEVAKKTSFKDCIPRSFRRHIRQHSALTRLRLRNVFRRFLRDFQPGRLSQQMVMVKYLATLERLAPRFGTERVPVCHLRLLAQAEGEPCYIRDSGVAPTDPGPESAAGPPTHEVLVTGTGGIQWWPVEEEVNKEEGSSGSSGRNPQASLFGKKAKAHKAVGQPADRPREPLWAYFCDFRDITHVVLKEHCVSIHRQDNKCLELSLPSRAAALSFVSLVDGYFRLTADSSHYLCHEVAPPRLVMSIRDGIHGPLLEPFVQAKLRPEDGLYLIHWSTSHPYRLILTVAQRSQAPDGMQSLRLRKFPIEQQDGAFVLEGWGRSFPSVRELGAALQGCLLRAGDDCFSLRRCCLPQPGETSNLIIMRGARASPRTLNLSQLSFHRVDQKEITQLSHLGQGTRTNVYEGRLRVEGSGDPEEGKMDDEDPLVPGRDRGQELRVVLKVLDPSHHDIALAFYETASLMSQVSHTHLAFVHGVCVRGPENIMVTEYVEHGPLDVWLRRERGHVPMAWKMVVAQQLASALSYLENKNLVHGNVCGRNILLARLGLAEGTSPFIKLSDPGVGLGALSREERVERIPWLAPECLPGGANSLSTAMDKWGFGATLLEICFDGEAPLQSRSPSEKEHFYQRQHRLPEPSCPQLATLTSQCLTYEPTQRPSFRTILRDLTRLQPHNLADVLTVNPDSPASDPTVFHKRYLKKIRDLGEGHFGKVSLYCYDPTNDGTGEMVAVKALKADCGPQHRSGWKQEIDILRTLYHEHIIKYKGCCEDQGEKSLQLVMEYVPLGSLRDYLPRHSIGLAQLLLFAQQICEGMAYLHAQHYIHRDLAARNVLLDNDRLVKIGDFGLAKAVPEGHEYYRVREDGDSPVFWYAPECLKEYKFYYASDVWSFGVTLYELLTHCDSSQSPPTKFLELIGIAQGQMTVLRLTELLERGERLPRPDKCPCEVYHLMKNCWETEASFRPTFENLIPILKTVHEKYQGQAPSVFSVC
The target in experiment [9] is T2, Dual specificity protein kinase TTK (Homo sapiens) (UniProt P33981).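 Note: reported figures are mean TTK inhibition at 1 µM.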
T2 sequence (whole entry): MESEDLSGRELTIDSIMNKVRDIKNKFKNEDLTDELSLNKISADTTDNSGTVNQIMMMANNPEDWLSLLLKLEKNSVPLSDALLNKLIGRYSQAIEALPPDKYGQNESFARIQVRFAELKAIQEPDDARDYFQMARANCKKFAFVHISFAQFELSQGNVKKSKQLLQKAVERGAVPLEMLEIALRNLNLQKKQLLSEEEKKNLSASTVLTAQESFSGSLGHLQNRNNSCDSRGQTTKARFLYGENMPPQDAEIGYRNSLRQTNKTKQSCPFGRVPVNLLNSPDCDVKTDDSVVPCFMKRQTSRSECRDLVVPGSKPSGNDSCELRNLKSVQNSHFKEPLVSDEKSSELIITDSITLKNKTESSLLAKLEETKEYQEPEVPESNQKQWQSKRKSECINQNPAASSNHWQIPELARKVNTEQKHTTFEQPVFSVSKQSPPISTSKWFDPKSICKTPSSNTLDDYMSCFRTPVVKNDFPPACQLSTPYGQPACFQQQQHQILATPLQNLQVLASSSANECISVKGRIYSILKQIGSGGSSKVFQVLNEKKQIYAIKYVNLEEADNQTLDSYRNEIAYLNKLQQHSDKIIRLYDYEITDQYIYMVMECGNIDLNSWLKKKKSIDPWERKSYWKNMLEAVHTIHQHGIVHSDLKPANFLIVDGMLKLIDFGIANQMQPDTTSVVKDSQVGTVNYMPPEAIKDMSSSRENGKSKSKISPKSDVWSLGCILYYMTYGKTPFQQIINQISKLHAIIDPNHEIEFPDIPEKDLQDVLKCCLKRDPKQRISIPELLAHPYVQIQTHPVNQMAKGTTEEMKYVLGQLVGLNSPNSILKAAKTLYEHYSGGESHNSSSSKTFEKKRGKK
The conditions noted are these: at 1 µM.

The target in experiment [10] is T3, Aurora kinase A (Homo sapiens) (UniProt O14965).
T3 sequence (whole entry): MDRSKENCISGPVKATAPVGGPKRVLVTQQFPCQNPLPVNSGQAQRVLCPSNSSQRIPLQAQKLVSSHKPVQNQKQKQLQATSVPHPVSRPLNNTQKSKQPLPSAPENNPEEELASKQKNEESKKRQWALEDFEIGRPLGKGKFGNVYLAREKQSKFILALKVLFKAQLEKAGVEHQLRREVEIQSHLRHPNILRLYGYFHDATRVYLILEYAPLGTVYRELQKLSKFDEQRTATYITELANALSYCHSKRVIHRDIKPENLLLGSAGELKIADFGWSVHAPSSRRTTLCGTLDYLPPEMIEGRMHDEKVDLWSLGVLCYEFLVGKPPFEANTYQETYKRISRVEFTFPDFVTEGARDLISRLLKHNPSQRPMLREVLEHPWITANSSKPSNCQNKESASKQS
To be noted: at 0.1 µM.

In experiment [11] the target is T3, Aurora kinase A (Homo sapiens). The conditions noted are these: at 1 µM.
Experiment [12] concerns the target Aurora kinase B (Homo sapiens) (UniProt Q96GD4). To be noted: at 0.1 µM.
Experiment [13] shares this target. The conditions noted are these: at 1 µM.
Experiment [14] concerns the target T4, Aurora kinase C (Homo sapiens) (UniProt Q9UQB9).
T4 sequence (whole entry): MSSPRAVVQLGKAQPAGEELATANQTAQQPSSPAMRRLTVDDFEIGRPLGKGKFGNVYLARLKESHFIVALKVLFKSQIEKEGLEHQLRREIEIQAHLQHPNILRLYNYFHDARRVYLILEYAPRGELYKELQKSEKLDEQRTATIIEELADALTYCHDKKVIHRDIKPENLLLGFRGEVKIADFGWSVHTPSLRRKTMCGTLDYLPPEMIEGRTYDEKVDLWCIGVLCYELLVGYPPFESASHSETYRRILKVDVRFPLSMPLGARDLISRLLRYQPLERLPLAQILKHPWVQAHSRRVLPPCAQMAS
The conditions noted are these: at 0.1 µM.

The target in experiment [15] is T4, Aurora kinase C (Homo sapiens). To be noted: at 1 µM.
The target of experiment [16] is Serine/threonine-protein kinase 10 (Homo sapiens) (UniProt O94804). To be noted: at 0.1 µM.
Chain of Serine/threonine-protein kinase 10 (Homo sapiens) (O94804 whole entry, looked up): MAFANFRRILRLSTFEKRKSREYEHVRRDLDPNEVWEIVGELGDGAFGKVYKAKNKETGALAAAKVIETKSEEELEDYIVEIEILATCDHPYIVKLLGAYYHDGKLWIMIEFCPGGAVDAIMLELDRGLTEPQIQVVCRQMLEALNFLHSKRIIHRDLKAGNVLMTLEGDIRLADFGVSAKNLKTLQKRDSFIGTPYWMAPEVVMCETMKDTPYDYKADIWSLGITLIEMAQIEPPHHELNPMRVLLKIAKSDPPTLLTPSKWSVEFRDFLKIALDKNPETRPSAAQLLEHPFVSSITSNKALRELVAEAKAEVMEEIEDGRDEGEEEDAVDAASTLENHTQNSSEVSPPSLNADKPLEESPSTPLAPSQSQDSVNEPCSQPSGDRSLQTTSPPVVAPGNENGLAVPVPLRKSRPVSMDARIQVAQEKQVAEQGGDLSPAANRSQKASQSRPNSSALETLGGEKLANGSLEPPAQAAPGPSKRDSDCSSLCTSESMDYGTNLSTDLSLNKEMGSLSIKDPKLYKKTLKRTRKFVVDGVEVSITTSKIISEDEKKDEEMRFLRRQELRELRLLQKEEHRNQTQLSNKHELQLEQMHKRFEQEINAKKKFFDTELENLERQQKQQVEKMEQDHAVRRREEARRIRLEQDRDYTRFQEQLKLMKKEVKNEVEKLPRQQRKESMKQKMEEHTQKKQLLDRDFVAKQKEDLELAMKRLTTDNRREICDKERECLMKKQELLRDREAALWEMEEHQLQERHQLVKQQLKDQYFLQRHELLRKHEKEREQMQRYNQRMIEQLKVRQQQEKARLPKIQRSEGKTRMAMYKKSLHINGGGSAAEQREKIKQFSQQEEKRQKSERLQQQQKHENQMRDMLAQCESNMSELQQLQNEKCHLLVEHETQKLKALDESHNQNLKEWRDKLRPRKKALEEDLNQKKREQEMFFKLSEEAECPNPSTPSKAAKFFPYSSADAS
Experiment [17] has the same target. The conditions noted are these: at 1 µM.
The target of experiment [18] is T5, Mitogen-activated protein kinase kinase kinase kinase 2 (Homo sapiens) (UniProt Q12851).
T5 sequence (whole entry): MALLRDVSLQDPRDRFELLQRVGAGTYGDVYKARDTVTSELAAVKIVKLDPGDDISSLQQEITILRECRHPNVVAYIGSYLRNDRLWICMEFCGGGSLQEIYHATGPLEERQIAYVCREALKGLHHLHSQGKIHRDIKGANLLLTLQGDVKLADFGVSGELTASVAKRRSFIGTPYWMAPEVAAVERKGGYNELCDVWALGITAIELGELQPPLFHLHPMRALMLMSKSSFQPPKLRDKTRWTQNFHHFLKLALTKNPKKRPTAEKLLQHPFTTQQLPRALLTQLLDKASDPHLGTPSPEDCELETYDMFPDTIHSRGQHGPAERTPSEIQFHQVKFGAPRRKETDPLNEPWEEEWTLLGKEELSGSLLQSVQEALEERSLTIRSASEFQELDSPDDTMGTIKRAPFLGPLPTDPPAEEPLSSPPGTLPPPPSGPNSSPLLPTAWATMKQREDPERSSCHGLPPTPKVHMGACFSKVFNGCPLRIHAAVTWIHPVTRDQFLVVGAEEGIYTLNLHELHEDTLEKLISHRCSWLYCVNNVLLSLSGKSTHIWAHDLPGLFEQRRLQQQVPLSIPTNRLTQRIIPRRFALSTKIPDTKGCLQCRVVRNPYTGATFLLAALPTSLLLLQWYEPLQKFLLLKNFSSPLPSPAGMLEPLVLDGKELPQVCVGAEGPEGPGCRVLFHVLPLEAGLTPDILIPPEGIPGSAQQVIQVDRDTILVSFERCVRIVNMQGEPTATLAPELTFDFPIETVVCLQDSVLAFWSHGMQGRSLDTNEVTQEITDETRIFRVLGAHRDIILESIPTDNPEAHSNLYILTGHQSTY
The conditions noted are these: at 0.1 µM.

Experiment [19] has as its target T5, Mitogen-activated protein kinase kinase kinase kinase 2 (Homo sapiens). The conditions noted are these: at 1 µM.
The target in experiment [20] is Mitogen-activated protein kinase kinase kinase kinase 4 (Homo sapiens) (UniProt O95819). The conditions noted are these: at 0.1 µM.
Chain of Mitogen-activated protein kinase kinase kinase kinase 4 (Homo sapiens) (O95819 2-1239 limits assumed): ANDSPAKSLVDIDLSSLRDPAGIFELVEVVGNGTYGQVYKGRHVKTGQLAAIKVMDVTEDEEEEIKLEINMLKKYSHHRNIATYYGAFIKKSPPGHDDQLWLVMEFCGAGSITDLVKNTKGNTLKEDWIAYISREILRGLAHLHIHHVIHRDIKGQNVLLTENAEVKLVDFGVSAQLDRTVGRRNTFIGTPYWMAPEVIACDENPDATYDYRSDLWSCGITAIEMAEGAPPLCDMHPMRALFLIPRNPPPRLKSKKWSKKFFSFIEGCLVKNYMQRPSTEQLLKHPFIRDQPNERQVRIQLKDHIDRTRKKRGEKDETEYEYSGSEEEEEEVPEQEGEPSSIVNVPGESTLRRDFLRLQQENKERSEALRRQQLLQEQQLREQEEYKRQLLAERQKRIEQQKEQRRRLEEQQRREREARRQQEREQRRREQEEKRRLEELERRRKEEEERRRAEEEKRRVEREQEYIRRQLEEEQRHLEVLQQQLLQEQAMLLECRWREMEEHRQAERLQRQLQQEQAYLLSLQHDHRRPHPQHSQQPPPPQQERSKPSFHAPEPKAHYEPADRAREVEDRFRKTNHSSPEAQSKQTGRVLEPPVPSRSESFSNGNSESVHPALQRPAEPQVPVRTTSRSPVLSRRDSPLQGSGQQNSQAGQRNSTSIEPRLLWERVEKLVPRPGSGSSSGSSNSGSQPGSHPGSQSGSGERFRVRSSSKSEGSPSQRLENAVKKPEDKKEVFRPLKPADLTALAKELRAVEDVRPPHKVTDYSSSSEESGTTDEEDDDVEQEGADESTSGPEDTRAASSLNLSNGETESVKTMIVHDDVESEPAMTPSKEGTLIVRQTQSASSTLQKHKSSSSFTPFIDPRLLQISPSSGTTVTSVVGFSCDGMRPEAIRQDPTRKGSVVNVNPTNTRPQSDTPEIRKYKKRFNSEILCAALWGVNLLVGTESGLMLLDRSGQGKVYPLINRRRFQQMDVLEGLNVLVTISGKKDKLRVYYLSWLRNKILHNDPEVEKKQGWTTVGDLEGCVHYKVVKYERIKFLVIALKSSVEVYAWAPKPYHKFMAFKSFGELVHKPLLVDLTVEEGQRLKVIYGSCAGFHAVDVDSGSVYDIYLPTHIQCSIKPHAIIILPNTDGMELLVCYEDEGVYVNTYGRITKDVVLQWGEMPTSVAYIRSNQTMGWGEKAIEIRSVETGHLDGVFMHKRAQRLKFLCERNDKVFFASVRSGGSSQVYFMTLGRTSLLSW

Chain of High affinity nerve growth factor receptor (Homo sapiens) (P04629 33-796 limits assumed): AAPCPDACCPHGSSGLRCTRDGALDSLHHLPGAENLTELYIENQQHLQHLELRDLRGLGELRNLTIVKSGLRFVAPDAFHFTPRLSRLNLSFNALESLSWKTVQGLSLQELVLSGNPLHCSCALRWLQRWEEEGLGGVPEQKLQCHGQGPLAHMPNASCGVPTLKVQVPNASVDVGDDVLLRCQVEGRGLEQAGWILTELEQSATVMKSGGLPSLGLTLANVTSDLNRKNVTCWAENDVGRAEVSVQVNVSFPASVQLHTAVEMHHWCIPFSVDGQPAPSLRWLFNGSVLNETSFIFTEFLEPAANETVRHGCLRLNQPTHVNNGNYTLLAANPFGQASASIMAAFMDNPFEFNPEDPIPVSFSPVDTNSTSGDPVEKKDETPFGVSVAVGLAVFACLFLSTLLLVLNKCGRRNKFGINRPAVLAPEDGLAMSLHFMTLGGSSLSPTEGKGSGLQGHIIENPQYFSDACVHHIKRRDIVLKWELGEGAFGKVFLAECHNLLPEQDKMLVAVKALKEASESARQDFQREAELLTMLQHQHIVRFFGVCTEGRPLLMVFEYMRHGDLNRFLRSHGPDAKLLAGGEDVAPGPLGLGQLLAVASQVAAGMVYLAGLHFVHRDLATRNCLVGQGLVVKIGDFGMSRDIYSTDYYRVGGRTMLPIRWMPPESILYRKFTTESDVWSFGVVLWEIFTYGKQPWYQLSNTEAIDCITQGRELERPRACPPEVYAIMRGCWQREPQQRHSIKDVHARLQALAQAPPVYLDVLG
Chain of Aurora kinase B (Homo sapiens) (Q96GD4 whole entry): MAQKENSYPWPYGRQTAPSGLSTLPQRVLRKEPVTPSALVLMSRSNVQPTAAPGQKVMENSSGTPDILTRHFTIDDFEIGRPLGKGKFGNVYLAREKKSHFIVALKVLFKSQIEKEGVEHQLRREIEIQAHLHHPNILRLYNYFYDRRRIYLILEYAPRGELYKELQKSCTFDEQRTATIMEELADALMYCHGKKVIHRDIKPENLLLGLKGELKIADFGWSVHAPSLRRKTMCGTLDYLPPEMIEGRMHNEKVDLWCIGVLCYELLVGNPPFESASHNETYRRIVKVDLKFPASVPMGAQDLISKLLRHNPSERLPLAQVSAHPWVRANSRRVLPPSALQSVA

For `CC(C)c1ccc(-c2cc(-c3c[nH]nc3-c3ccccn3)ccn2)cc1`, the inhibition in experiment [1] came to 2.9%; in [2] it was 0.33%; in experiment [3] it was 2.07%; in [4] it was 0.32%; in experiment [5], 1.76%; in experiment [6], 2.1%. Further, the inhibition was found to be 2.05% in experiment [7]; 0.66% in [8]; 11.3% in experiment [9]; 1.03% in [10]; 3.72% in experiment [11]; 0.9% in experiment [12]. Moreover, the inhibition is 5.53% in experiment [13]; 1.22% in [14]; -0.07% in experiment [15]; 0.88% in experiment [16]; 0.62% in experiment [17]; 1.5% in experiment [18]. In addition, the inhibition turned out to be 3.27% in [19] and 10.9% in experiment [20].

On to `Fc1ccc(Nc2nccc(-c3c(-c4ccc(C(F)(F)F)cc4)nn4ncccc34)n2)cc1F`, for which the inhibition was 1.59% in [1]; 2.27% in experiment [2]; 2.56% in experiment [3]; 3.55% in experiment [4]; 2.83% in experiment [5]; 2.95% in experiment [6]. Also, the inhibition in experiment [7] is 4.27%; in [8], -3.95%; in [9], 8.25%; in experiment [10], 3.59%; in [11], 14.1%; in experiment [12] it was 4.71%. Further, the inhibition in [13] stood at 4.62%; in [14], 2.92%; in experiment [15] it was 12.9%; in experiment [16], 3.37%; in [17], 0.68%; in [18] it was 0.94%. In addition, the inhibition was found to be 1.77% in experiment [19] and 5.44% in experiment [20].

`CCCNc1cccc(-n2ncc3c(N/N=C/c4ccncc4)ncnc32)c1`: the inhibition in [1] was found to be 7.34%; in experiment [2], 5.18%; in experiment [3] it was 33.9%; in experiment [4], 4.23%; in experiment [5], 36.8%; in [6], 2.17%. The inhibition in experiment [7] is 8.54%; in experiment [8], -0.85%; in experiment [9], 15.7%; in [10], 9.48%; in [11], 70.7%; in experiment [12], 14.3%. For the same compound, the inhibition in [13] is 43.8%; in experiment [14], 17%; in experiment [15], 58.5%; in [16] it was 6.3%; in [17], 28.4%; in experiment [18] it was 1.16%. The inhibition in [19] amounted to 3.57%; in experiment [20], 9.69%.

`COc1cccc(Nc2nccc(-c3cnn4ncccc34)n2)c1`: the inhibition in experiment [1] stood at 17.4%; in experiment [2], 6.68%; in experiment [3], 34.1%; in experiment [4], 7.22%; in experiment [5], 37.6%; in experiment [6], 2.32%. Also, the inhibition in experiment [7] was 15.5%; in [8], -4.06%; in [9], 22.8%; in experiment [10], 11.9%; in experiment [11] it was 86.4%; in experiment [12], 26.7%. The inhibition amounted to 72.3% in [13]; 33.2% in experiment [14]; 97.3% in experiment [15]; 4.01% in experiment [16]; 17.4% in experiment [17]; 17.1% in experiment [18]. Besides, the inhibition in [19] was found to be 60.1%; in [20], 14.8%.

`CS(=O)(=O)CCNCc1ccc(-c2ccc3ncnc(Nc4ccc(OCc5ccccc5)cc4)c3c2)o1`: the inhibition was determined as 2.55% in [1]; 2.66% in [2]; 4.99% in [3]; 3.88% in [4]; 5.1% in [5]; 0.48% in experiment [6]. The inhibition in experiment [7] is 3.39%; in experiment [8] it was -1.78%; in [9], 7.19%; in [10], 3.51%; in experiment [11] it was 7.7%; in [12], 4.74%. Besides, the inhibition in [13] turned out to be 10%; in [14] it was 2.17%; in [15], 7.65%; in [16], 5.66%; in experiment [17], 7.82%; in experiment [18] it was 0.28%. Moreover, the inhibition in [19] turned out to be 1.58%; in experiment [20], 3.5%.
